# According to ChEMBL document CHEMBL3988442, “University of Dundee, Small-Polar-MMV Screening Library” (2021):
# Out of some 48,000 compounds screened, about 13,000 (27%) showed an effect of 50% or more. This is one part of the list.
# Test system: Wolbachia pipientis
# Assay: Anti-Wolbachia Cell-Based Screen
# Assay type: functional
# Design: scale not given: in the data most compounds retested in dose-response had high values
# Settings: 5 µM
row,Compound,Percent Effect
1,CN(Cc1ccccc1F)C(=O)COC(=O)c1cc(Cl)c[nH]1,87.09%
2,O=C(O)C(F)(F)F.O=S(=O)(c1cccc(F)c1)N1CC[C@H]2[C@H]1CCN2c1ncccn1,-6.82%
3,O=C(Cn1ccc(=O)c2ccccc21)Nc1cnccc1O,11.9%
4,CCc1nsc(N2CCN(Cc3ccno3)CC2)n1,-4.168%
5,Cc1nc(N(C)C)nc(N(C)CCc2ccncc2)c1C,13.66%
6,CN(CC1(CO)CCC1)C(=O)C1CCC(=O)N(Cc2ccc(Cl)cc2)C1 (stereo unspecified),0.1062%
7,Cc1ccc(CN2CCCn3nnc(COCCN(C)C)c3C2)s1.O=C(O)C(F)(F)F.O=C(O)C(F)(F)F,-14.16%
8,O=C(NCC1(N2CCOCC2)CCSC1)Nc1ccncc1 (stereo unspecified),-3.46%
9,CCc1nc(C)sc1CN1CC[C@](C)(O)[C@H](C)C1,84.46%
10,O=C(c1cc(-c2ccn(CC3CC3)n2)n2ccccc12)N1CCCO1,-14.88%
11,CCc1cc(N[C@H]2CCC[C@H]2O)n2nccc2n1,-17.41%
12,CCN1CCN(C(=O)CCc2c(C)noc2Cl)CC1,3.416%
13,CCCS(=O)(=O)NCCc1ncc(CC)s1,98.37%
14,CCc1ccc(NC(=O)N2C[C@H]3C[C@H](C(=O)NC4CCC4)[C@@H](C2)O3)cc1,117.1%
15,COc1cc(CN(C)C(=O)NCCC(=O)NC2CCCC2)ccc1SC,-22.89%
16,CCc1noc(CC)c1CNC(=O)Nc1ccc2[nH]nnc2c1,5.627%
17,Cn1ccc(C(=O)N2CCC(Cc3cnc4[nH]ccc4c3)C2)n1 (stereo unspecified),135.4%
18,Cc1cccc(C2(NC(=O)CCCn3cncn3)CCCC2)c1,-10.46%
19,CC(C)COC(=O)N1CCN(C(=O)c2ccc3nccn3c2)CC1,-2.651%
20,CCc1ccc(CN2CCc3c(nnn3C)C2COC)cc1.O=C(O)C(F)(F)F (stereo unspecified),-3.58%
21,CCc1ncc(C(=O)NCCN2CCNC2=O)cn1,99.04%
22,CCCn1nnnc1CN(C)C(C)c1ccc(C)cc1 (stereo unspecified),0.6006%
23,CN1CCC(N(C)C(=O)CCc2ccc(F)c(F)c2)C1=O (stereo unspecified),2.381%
24,O=C(N[C@@H]1CCN(c2nc3ccccc3o2)C[C@H]1O)c1cnccn1,6.046%
25,Cl.Cn1nc(C2CCCN(Cc3cc(F)cc(F)c3)C2)c2nccnc21 (stereo unspecified),114.5%
26,Cc1cc(C)c(CNC(=O)NC2CCN(C(=O)C(C)C)CC2)c(C)c1,11.56%

row,Compound,Percent Effect
1,NC(=O)C1=NC2=NS(=O)(=O)c3ccccc3N2N1Cc1ccc(Br)cc1,9.157%
2,CCN(C(C)=O)C1CCN(c2nccc(C3CCCC3)n2)C1 (stereo unspecified),3.77%
3,COc1ccc(CNC(=O)NCc2c(C)cc(C)[nH]c2=O)cc1,-8.384%
4,Cc1cc(CN(C)Cc2cc3c(cc2OC(F)F)OCO3)on1,-6.74%
5,COC1CCN(C(=O)COC(C)=O)CC(=O)N(C)c2ccccc21 (stereo unspecified),102.8%
6,CCC(CO)NC(=O)Nc1cc(F)ccc1Br (stereo unspecified),7.156%
7,Cc1ccc2nc(N3CCN(CC(=O)NC(C)C)CC3)cc(C)c2c1,5.586%
8,CC(C)(O)CCc1cccc(C(=O)N[C@@H](CO)C(N)=O)c1,1.69%
9,CCOc1cncc(N2CCCC2c2nnc3n2CCCCC3)n1 (stereo unspecified),129.6%
10,CN1CC[C@]2(CN(C(=O)[C@H]3CCCO3)C[C@H]2c2ccccc2)C1=O,-10.86%
11,O=C(NCCN1CCc2ccccc21)c1cc(-c2ccc(O)cc2)n[nH]1,-2.452%
12,NC(=O)c1cccc2nc([C@H]3CCN(Cc4ccccc4F)C3)[nH]c12,1.754%
13,CCn1ncc2c1C(COC)CN(Cc1ccc(F)cc1)C2.O=C(O)C(F)(F)F.O=C(O)C(F)(F)F (stereo unspecified),110%
14,CCN(CC)c1ccc(NC(=O)NCC2(C(N)=O)CCOCC2)cn1,-0.5907%
15,Fc1ccc(-c2nnc(CN3CCCC3Cn3cncn3)o2)cc1 (stereo unspecified),-1.304%
16,Cn1c(Cn2ccnc2)nnc1C1CCN(C(=O)C2(C)CC2)CC1,6.343%
17,O=C(NC(CC(F)(F)F)c1ccc(Cl)cc1)c1nc(=O)[nH][nH]1 (stereo unspecified),-2.983%
18,CCn1ccc2ccnc(CC3CN(C(=O)c4ccc(F)cc4)C3)c21,128.6%
19,O=C(c1ccc[nH]1)N1C[C@H](OCc2cccnc2)[C@H]2COC[C@H]21,-9.205%
20,CN1[C@H]2CC[C@@H]1CN(C(=O)CCc1csc(N)n1)CC2,2.348%
21,O=C(N[C@@H]1CCNC[C@H]1O)c1ccc(O)c(Cl)c1,22.9%
22,Cc1ccc2c(c1)C1(CC2)CCN(c2nncs2)CC1,-2.782%
23,Cc1cc(C(=O)N2CCc3c(CN(C)C)nn(C)c3C2)[nH]n1,109.1%
24,CC(=O)c1ccc(C(=O)Nc2ccnc(N(C)C)n2)cc1,-0.9205%
25,COC(=O)c1cc(OCC2CCC2)cc(C(=O)N[C@@H]2CNCC[C@H]2O)c1,8.764%
